Most compounds without a hit are left out; they make up all but 21% or so of the library.
Pf growth 96h = P. falciparum growth inhibition at 96 hour, primary screen for plastid delayed-death inhibitors. P. falciparum luciferase reporter growth, 96 h. hit rate 6.9% among 320,000. Potency, µM (series often up to 28.7 µM), usual class: inhibitors. AID 504834
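P. falciparum expressing integrated firefly luciferase grown in erythrocytes (2% hematocrit, 0.05% parasitemia final) with compounds for 96 hours at 37 C, 5% CO2. Growth inhibition read as loss of luminescence after adding luciferase detection reagent.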
Pf growth 48h = inhibits P. falciparum growth in the first generation, 48 h | P. falciparum luciferase growth in erythrocytes, 48 h | Potency, µM (series often up to 28.7 µM), actives largely listed as inhibitors | hit rate 5.9% among 310,000
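Parasite viability was followed by luminescence of a genomically integrated firefly luciferase. Cultures held 0.1% parasitemia at 2% hematocrit (final), incubated under 5% CO2 at 37 C.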
HCMV antiviral = human cytomegalovirus inhibition; activity change, negative = inhibition, % at 57.5 µM; HFF cells, HCMV-luciferase reporter, 72 h; hits give low values; hit rate 4.5% among 410,000; in the data active = activity change below about -60%; inconclusive = no clear call, values can overlap the other calls; inactive = above about -39%
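Screen run at 2 compound doses on HFFs infected with reporter HCMV, MOI 1 PFU/cell. Luciferase activity from cell lysates at 72 h post infection gave inhibition relative to buffer-only and Salinomycin wells.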
CHX counter = counter-screen for Shiga toxin inhibitors: cycloheximide protein synthesis inhibition | cell reporter, cycloheximide protein synthesis inhibition counterscreen | hit rate 12% among 300,000 | max response, %; in the data active = max response mostly above about 13%, no sharp cut-off; inactive = mostly below about 14%; also: read at 38.3 µM for the half of the compounds with a filed dose
HCV inh = inhibitors of hepatitis C virus infection; hit rate 3.4% among 340,000; Huh7.5.1 HCVcc-Cre infection, luciferase reporter, 44 h; Potency, µM (titrated, usually from 41.8 µM), actives largely listed as inhibitors; AID 651820
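Whole-lifecycle infectious HCVcc-Cre system; cells 1,000/well, compound then virus (~0.5 moi) added 4 h after plating, 44 h culture. Luciferase read 15 sec following 15 min substrate incubation, room temp.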
Shiga toxin inh = inhibitors of Shiga toxin in Vero cells | AID 2315 | hit rate 9.2% among 290,000 | Vero cells, Shiga toxin protein synthesis inhibition reporter | inhibition, % at 38.7 µM; in the data active = inhibition mostly above about 28%, no sharp cut-off; inactive = mostly below about 43%
Large screens that a line does not name were inactive. Unless noted, calls follow the shape of the dose curve; as a rule, active = well fitted inhibition curve with a large enough effect; inconclusive = small, poorly fitted or top-dose-only effect, or another doubt; inactive = no such curve, though single readings can be large or run the other way.

CCCS(=O)(=O)n1nc(-c2ccc(Br)cc2)cc1N	none
Cc1ccc(NC(=O)C2C3/C=C\CCCCC32)cc1 (stereo unspecified)	Pf growth 96h inconclusive, CHX counter 12
CCOCCCn1c(=N)c(C(=O)NC(C)c2ccccc2)cc2c(=O)n3cccc(C)c3nc21 (stereo unspecified)	HCMV antiviral -73 (no result: Pf growth 96h, Pf growth 48h, CHX counter, HCV inh, Shiga toxin inh)
CC(C)C[C@H](NC(=O)[C@H](CO)NC(=O)CNC(=O)[C@H](CCCCN)NC(=O)[C@H](CCCN=C(N)N)NC(=O)[C@H](C)NC(=O)[C@H](Cc1ccccc1)NC(=O)[C@@H](N)CCCN=C(N)N)C(=O)N[C@@H](CCCN=C(N)N)C(=O)N[C@@H](CCC(N)=O)C(=O)N[C@@H](CCCCN)C(=O)N[C@@H](CC(N)=O)C(=O)N[C@H](C(=O)O)C(C)C	none (no result: Pf growth 96h, Pf growth 48h, HCMV antiviral, HCV inh)
Cc1ccc(-c2nc(NCCN3CCOCC3)c3ccccc3n2)cc1	Pf growth 96h 4.15µM (no result: Pf growth 48h)
CN1CCN(CCNC(=O)Cn2c(=O)c3cccn3c3ccc(F)cc32)CC1	none
c1ccc(Cn2nnnc2C(c2cccs2)N2CCSCC2)cc1 (stereo unspecified)	Pf growth 96h inconclusive, Pf growth 48h inconclusive
Cn1c(N/N=C/c2cc3ccccc3nc2Cl)nc2ccccc21	Pf growth 96h inconclusive, Pf growth 48h inconclusive, HCV inh inconclusive, Shiga toxin inh 78
Cc1ccc(C)c(NC(=O)C2CCCN(S(=O)(=O)c3cccc4nsnc34)C2)c1 (stereo unspecified)	none (no result: Pf growth 96h, Pf growth 48h, CHX counter, HCV inh, Shiga toxin inh)
O=C(NCCc1ccccc1Cl)C1CCN(c2nc3ccccc3nc2C(F)(F)F)CC1	none (no result: Pf growth 96h, Pf growth 48h, CHX counter, HCV inh, Shiga toxin inh)
CN(C)c1cccc(C(=O)n2cc(C(=O)c3cc(F)ccc3O)cn2)c1	Shiga toxin inh 97
CC1Cc2ccccc2N1Cc1nc2cc(Cl)ccc2c(=O)[nH]1 (stereo unspecified)	Pf growth 96h inconclusive (no result: Pf growth 48h)
COc1ccc(-c2sc3ccccc3c2/C=C/c2ccncc2)cc1	HCV inh 7.08µM (no result: Pf growth 96h, Pf growth 48h, CHX counter, Shiga toxin inh)
COC(=O)c1ccc(Cl)cc1NC(=O)NCc1c(-n2cccc2)sc2c1CCCC2	none (no result: Pf growth 96h, Pf growth 48h, CHX counter, HCV inh, Shiga toxin inh)
Cc1ccc(S(=O)(=O)NN2C(=O)/C(=C/c3cccn3C)SC2=S)cc1	none (no result: HCMV antiviral)
CCCOc1ccc(N2CC(C(=O)Nc3cccc(Cl)c3Cl)CC2=O)cc1 (stereo unspecified)	HCMV antiviral -87.5 (no result: Pf growth 96h, Pf growth 48h, CHX counter, HCV inh, Shiga toxin inh)
CCOC(=O)C1CCCN(S(=O)(=O)c2ccc3c(c2)CCN3C(=O)CC)C1 (stereo unspecified)	none (no result: Pf growth 96h, Pf growth 48h, CHX counter, HCV inh, Shiga toxin inh)
COc1ccc(N(C(=O)Cn2cnc3ccccc32)C(C(=O)NC2CCCCC2)c2ccccc2)cc1 (stereo unspecified)	Pf growth 96h inconclusive, Pf growth 48h 13.1µM, HCV inh inconclusive
CC(C)N1CCc2c(sc(NC(=O)CN3C(=O)c4ccccc4C3=O)c2C(N)=O)C1	none
Clc1nc2c(-c3ccccc3)nnn2c2ccccc12	CHX counter 23.8, HCV inh inconclusive
Cc1cc(C)nc(N/N=C/c2c[nH]c3ccccc23)n1	CHX counter 20
Cc1cc(Br)ccc1NS(=O)(=O)c1c(C)[nH]c(=O)[nH]c1=O	Pf growth 96h 5.2µM
O=C(CCCO)c1ccc2c(c1)OCCO2	none
CC(=O)Nc1ccc(S(=O)(=O)Nc2nc3ccccc3nc2Nc2ccc(O)cc2)cc1	none
COc1ccccc1Nc1ncnc2c1nc1n2CCCC1	none (no result: Pf growth 96h, Pf growth 48h, CHX counter, HCV inh, Shiga toxin inh)
c1ccc(NC(c2ccccc2)c2ccncc2)cc1 (stereo unspecified)	Pf growth 48h 9.28µM
CCN(CC)CC(=O)Nc1ccc2c(c1)Nc1ccccc1CC2	Pf growth 48h inconclusive, CHX counter 21, HCV inh 13µM, Shiga toxin inh 33
Cc1ccc(-c2nn(-c3ccccc3)cc2/C=C/C(=O)O)o1	CHX counter 14
Cc1ccc2[nH]c3c(c2c1)CCc1cn[nH]c1-3	Pf growth 48h inconclusive, CHX counter 25, HCV inh 14µM, Shiga toxin inh 28
COc1cc(NC(=O)c2cccc([N+](=O)[O-])c2)ccc1NC(=O)c1ccco1	Pf growth 48h inconclusive, HCV inh inconclusive
O=C(Cc1cccs1)Nc1ccc(-c2nc3ccccc3[nH]2)cc1	Pf growth 96h inconclusive, CHX counter 36.7, Shiga toxin inh 131.4
Cc1ccccc1C(=O)NC(=S)Nc1ccccc1C(=O)O	Pf growth 96h 10.4µM
COc1ccccc1-c1noc(-c2ccco2)n1	CHX counter 51, Shiga toxin inh 80 (no result: Pf growth 96h)
Cc1ccc(C)c(OCC(=O)O/N=C(\N)c2cccnc2)c1	Pf growth 48h inconclusive, CHX counter 19.0
CSC1SCC2C(=O)N(C)C(C(C)C)C(=O)OCC(NC(=O)c3cnc4ccccc4n3)C(=O)NC(C)C(=O)N(C)C1C(=O)N(C)C(C(C)C)C(=O)OCC(NC(=O)c1cnc3ccccc3n1)C(=O)NC(C)C(=O)N2C (stereo unspecified)	HCMV antiviral -99, HCV inh inconclusive (no result: Pf growth 96h, Pf growth 48h, CHX counter, Shiga toxin inh)
Cc1cccn2c1nc(=S)n2C(=O)c1ccco1	CHX counter 43, Shiga toxin inh 82
CCOc1ccc(N(CC)S(=O)(=O)N2CCCC(C(=O)NCc3ccccc3Cl)C2)cc1 (stereo unspecified)	none (no result: Pf growth 96h, Pf growth 48h, CHX counter, HCV inh, Shiga toxin inh)
COc1ccc(NC(=O)CN(C)CC(=O)c2[nH]c(C)c(C(C)=O)c2C)cc1	Pf growth 48h inconclusive (no result: CHX counter, Shiga toxin inh)
CCC(CO)Oc1cc(NCc2ccncc2)c2ncn(C(C)C)c2c1 (stereo unspecified)	none (no result: Pf growth 96h, Pf growth 48h, CHX counter, Shiga toxin inh)
CC(C)Oc1ccc(S(=O)(=O)N2CCOCC2)cc1NC(=O)CN1C(=O)NC2(CCCC2)C1=O	Pf growth 48h inconclusive (no result: HCV inh)
CC(C)c1ccc(NC(=O)CSC2=Nc3ccccc3C3=NC(CC(=O)NCc4ccco4)C(=O)N23)cc1 (stereo unspecified)	none (no result: Pf growth 96h, Pf growth 48h, CHX counter, HCV inh, Shiga toxin inh)
CCCN1CCN(S(=O)(=O)c2ccc(-n3cnnn3)cc2)CC1	none
CC(C)c1ccc(C(=O)Nc2ccc(CN3CCOCC3)cc2)cc1	Pf growth 96h inconclusive, HCMV antiviral -83, CHX counter 23, HCV inh inconclusive, Shiga toxin inh 55
Cc1ccn2c(=O)cc(CSc3nnc(C)s3)nc2c1	none (no result: Pf growth 96h, Pf growth 48h, CHX counter, HCV inh, Shiga toxin inh)
Cc1cc(CNC(=O)C2CCC(=O)N(Cc3cccc(C(F)(F)F)c3)C2)no1 (stereo unspecified)	none (no result: HCV inh)
COc1cccc(=O)c2c(C)oc(C)c12	none (no result: Pf growth 48h)
CCC1CN(C(=O)N2CCC(C(=O)NCCc3ccccc3)CC2)c2ccccc2O1 (stereo unspecified)	Pf growth 48h inconclusive, HCV inh inconclusive
Cc1ccc(N2CC(C(=O)NC3CCCCCC3)CC2=O)cc1 (stereo unspecified)	HCMV antiviral -63.5 (no result: Pf growth 96h, Pf growth 48h, CHX counter, HCV inh, Shiga toxin inh)
Cn1c2ccccc2c(=O)c2c(=O)n(-c3ccccc3)c(C3CCCCC3)nc21	Pf growth 96h 9.28µM, Pf growth 48h 9.28µM
COc1cc2cc(CCOC(=O)c3ccc(C(F)(F)F)cc3)oc(=O)c2cc1OC	Pf growth 48h inconclusive (no result: CHX counter, Shiga toxin inh)
COc1ccc(NC(=O)Nc2cccc3ccccc23)cc1OC	Pf growth 96h inconclusive, Pf growth 48h inconclusive, HCMV antiviral inconclusive
O=S(=O)(Nc1ccc(-c2ccc(N3CCCC3)nn2)cc1)c1cccc(C(F)(F)F)c1	none (no result: Pf growth 96h, Pf growth 48h, CHX counter, HCV inh, Shiga toxin inh)
O=C(c1ccc2c(c1)OCO2)N1CCN(CCN2C(=O)c3cccc4cccc(c34)C2=O)CC1	none (no result: Pf growth 96h, Pf growth 48h, CHX counter, Shiga toxin inh)
COCCn1c(=O)[nH]c2cc(C(=O)NCc3ccccc3Cl)ccc2c1=O	HCMV antiviral -68.7 (no result: Pf growth 96h, Pf growth 48h, HCV inh)
CCOC(=O)c1c(S(=O)(=O)NCC(=O)NCc2ccccc2Cl)c(C)n(C)c1C	none
Cc1csc(NC(=O)CCC(=O)N(CC(=O)NC2CCCC2)Cc2ccco2)n1	Pf growth 48h inconclusive
